Common to all, as to assay: DAPPL (digital affinity profiling via proximity ligation, sequencing); 10 mM Tris-HCl pH 7.5, 50 mM NaCl, 1 mM DTT, 4% glycerol, room temperature, 30 min; GST-TFs on glutathione beads, 16-mer random dsDNA library, 0.1% formaldehyde crosslink after washing; high values mean tight binding
Details in all cases: protein: recombinant; tags: N-terminal GST; dsDNA, one strand shown

One assay addresses T1, ELK1 (Homo sapiens, UniProt P19419 1-428).
T1 sequence: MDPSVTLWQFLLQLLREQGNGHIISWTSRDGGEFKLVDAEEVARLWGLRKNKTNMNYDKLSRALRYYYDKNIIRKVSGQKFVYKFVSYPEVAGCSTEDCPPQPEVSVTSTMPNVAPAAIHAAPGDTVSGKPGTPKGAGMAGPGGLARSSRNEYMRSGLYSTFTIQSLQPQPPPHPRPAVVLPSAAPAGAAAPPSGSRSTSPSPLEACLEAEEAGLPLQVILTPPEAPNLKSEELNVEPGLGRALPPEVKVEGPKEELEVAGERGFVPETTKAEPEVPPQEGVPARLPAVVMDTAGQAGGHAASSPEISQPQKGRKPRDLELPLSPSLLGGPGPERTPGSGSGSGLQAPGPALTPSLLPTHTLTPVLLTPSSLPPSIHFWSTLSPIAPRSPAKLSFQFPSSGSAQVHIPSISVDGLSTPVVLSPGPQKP
The procedure, abridged:
(§1)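 Beads coated with glutathione captured GST-fused human transcription factors that had been expressed in yeast, and the factors were then given DNA barcodes and pooled with a tag-only sample. The pools were incubated with 200 nmole of a random double-stranded 16-mer DNA library in Tris/NaCl/DTT/glycerol buffer for 30 min at room temperature, washed, crosslinked with 0.1% formaldehyde and proximity-ligated with BsaI/T4 ligase at 37 °C for 1 h. PCR amplification and Illumina NextSeq500 sequencing came last. Binding signal is each hexamer's read frequency for a factor divided by its frequency for the tag-only sample.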

A further assay has as its target T2, GABPA (Homo sapiens, UniProt Q06546 1-454).
T2 sequence: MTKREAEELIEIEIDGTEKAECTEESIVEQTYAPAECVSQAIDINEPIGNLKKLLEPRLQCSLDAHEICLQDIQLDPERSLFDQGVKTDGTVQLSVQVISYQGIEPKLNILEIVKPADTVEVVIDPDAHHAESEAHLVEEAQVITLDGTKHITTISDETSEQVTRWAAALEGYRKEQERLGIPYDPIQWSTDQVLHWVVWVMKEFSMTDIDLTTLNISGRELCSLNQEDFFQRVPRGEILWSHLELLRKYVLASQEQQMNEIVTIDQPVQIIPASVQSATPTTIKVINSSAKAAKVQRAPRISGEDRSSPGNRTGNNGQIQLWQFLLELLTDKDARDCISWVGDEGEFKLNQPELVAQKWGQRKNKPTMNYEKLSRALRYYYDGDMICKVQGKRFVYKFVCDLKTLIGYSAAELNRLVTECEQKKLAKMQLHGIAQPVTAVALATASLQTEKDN
An outline of the steps: as §1

Another assay has as its target T3, ERG (Homo sapiens, UniProt P11308 1-479).
T3 sequence: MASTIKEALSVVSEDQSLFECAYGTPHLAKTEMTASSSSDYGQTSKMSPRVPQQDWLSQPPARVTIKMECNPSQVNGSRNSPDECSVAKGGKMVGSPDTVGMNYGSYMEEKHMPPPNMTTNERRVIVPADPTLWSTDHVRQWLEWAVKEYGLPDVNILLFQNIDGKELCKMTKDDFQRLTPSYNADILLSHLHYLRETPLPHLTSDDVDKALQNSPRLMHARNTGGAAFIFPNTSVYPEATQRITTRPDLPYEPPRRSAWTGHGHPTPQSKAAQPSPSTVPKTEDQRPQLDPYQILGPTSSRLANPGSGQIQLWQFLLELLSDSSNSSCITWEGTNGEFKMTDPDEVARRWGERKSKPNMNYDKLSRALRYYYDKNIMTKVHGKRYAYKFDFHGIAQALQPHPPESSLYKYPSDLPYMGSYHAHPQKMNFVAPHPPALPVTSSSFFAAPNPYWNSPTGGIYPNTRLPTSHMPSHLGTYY
The procedure, abridged:
as §1

The next assay concerns the target ELF1 (Homo sapiens, UniProt P32519 1-619). The procedure, abridged:
as §1

A further assay deals with T4, EHF (Homo sapiens, UniProt Q9NZC4 1-300).
T4 sequence: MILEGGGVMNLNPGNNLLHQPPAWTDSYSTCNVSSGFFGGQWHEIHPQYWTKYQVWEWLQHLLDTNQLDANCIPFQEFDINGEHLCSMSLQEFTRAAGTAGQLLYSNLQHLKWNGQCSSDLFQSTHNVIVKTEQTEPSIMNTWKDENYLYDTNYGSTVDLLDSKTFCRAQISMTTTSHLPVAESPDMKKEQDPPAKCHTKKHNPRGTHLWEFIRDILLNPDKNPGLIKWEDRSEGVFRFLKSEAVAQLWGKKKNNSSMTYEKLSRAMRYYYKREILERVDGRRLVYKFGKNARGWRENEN
An outline of the steps: as §1

The target of the next assay is SPI1 (Homo sapiens, UniProt P17947 1-270). The procedure, abridged: as §1
Another assay addresses SPIB (Homo sapiens, UniProt Q01892 1-262). The procedure, abridged: as §1
For a further assay, the target named is T5, FEV (Homo sapiens, UniProt Q99581 1-238).
T5 sequence: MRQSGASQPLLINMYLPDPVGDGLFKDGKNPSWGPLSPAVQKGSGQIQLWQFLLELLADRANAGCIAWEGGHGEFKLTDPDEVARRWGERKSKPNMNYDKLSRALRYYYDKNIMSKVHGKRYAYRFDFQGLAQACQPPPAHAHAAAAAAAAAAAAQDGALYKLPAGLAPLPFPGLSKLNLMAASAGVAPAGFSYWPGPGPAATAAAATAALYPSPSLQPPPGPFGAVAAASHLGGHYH
The procedure, abridged: as §1

For the next assay, the target named is ETV5 (Homo sapiens, UniProt P41161 1-510). An outline of the steps: as §1
Another assay deals with ELF4 (Homo sapiens, UniProt Q99607 1-663). The procedure, abridged: as §1
The target of a further assay is T6, ELK4 (Homo sapiens, UniProt P28324-2 1-405).
T6 sequence: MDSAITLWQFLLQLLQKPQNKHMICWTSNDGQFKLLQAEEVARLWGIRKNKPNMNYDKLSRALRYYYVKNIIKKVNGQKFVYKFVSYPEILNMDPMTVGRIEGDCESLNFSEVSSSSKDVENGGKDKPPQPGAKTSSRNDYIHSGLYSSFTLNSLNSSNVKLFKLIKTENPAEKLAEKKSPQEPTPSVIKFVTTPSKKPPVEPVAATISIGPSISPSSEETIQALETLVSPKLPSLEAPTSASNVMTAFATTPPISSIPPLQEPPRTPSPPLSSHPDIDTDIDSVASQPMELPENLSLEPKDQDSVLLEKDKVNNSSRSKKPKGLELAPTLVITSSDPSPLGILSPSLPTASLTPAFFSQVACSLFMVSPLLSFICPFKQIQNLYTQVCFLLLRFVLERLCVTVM
The procedure, abridged: as §1

In another assay the target is T7, ETV2 (Homo sapiens, UniProt O00321 1-342).
T7 sequence: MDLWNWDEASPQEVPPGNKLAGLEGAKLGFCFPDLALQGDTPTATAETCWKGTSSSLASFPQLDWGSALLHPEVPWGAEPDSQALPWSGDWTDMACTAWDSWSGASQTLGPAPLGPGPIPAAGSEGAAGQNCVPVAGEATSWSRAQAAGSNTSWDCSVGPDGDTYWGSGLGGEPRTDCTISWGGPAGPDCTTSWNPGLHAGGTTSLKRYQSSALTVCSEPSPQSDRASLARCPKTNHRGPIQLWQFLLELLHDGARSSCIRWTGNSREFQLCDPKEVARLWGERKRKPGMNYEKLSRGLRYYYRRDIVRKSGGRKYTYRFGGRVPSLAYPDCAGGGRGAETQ
An outline of the steps: as §1

The next assay deals with ETV1 (Homo sapiens, UniProt P50549 1-477). An outline of the steps: as §1
Another assay has as its target T8, ERF (Homo sapiens, UniProt P50548 1-548).
T8 sequence: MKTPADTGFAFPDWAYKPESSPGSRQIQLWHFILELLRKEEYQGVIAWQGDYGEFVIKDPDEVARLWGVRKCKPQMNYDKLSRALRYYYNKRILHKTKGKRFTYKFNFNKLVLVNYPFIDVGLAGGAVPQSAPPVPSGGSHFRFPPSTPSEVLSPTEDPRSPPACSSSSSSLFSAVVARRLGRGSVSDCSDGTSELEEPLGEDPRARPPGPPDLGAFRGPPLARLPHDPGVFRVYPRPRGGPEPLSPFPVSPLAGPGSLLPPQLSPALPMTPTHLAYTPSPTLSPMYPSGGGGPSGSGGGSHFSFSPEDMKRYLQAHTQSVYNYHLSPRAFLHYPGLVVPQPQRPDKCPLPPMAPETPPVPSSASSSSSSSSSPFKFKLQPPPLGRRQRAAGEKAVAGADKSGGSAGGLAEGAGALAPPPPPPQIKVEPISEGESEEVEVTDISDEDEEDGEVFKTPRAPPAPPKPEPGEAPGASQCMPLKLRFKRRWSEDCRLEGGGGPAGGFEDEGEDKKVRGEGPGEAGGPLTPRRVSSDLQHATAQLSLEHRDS
The procedure, abridged: as §1

A further assay concerns the target T9, ETV3L (Homo sapiens, UniProt Q6ZN32 1-361).
T9 sequence: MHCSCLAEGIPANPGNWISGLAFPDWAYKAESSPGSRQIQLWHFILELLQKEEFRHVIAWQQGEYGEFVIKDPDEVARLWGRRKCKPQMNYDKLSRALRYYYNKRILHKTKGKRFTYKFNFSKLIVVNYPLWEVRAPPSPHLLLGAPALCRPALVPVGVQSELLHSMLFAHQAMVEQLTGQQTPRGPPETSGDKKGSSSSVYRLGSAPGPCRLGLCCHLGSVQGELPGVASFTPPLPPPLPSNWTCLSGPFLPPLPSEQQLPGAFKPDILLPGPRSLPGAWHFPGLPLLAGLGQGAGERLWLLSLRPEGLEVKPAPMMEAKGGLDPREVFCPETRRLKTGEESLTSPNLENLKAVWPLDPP
The procedure, abridged:
as §1

The target of another assay is T10, ETS2 (Homo sapiens, UniProt P15036 1-469).
T10 sequence: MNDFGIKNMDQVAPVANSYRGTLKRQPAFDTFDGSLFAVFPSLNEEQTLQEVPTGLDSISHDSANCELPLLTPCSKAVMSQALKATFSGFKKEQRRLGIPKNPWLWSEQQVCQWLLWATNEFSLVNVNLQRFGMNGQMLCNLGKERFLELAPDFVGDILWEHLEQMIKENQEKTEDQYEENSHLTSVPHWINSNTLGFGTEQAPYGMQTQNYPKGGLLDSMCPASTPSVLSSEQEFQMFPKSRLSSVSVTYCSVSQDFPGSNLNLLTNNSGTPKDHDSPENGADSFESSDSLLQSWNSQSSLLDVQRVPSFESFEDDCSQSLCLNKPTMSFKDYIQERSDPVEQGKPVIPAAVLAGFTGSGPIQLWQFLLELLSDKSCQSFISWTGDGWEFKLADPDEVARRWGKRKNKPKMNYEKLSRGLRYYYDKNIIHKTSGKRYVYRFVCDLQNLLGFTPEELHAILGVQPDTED
The procedure, abridged:
as §1

For the next assay, the target named is T11, SPDEF (Homo sapiens, UniProt O95238 1-335).
T11 sequence: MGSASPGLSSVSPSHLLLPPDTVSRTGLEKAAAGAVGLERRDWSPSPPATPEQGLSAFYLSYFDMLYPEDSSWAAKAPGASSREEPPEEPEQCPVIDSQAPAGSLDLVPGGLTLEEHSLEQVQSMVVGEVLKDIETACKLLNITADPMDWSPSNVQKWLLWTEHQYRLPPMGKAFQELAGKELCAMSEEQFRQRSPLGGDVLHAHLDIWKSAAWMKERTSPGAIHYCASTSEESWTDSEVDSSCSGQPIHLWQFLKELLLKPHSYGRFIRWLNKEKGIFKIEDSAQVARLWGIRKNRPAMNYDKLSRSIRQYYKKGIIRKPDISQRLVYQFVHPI
An outline of the steps:
as §1

For another assay, the target named is T12, ETV7 (Homo sapiens, UniProt Q9Y603 1-341).
T12 sequence: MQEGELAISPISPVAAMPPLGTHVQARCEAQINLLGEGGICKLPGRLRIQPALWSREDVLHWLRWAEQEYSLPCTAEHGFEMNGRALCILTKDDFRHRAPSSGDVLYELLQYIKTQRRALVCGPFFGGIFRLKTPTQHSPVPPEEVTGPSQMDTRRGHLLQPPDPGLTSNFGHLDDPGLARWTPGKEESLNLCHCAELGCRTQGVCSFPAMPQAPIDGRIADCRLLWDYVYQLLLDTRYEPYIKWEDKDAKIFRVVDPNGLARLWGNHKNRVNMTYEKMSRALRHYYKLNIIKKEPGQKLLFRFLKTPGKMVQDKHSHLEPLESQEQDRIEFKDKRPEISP
An outline of the steps: as §1

Another assay deals with T13, ETV3 (Homo sapiens, UniProt P41162-2 1-143).
T13 sequence: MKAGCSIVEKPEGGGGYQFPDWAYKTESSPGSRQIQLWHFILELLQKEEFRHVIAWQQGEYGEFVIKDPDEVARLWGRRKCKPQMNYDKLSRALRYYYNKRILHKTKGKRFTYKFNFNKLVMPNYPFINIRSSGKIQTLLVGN
The procedure, abridged: as §1

Another assay concerns the target ETV6 (Homo sapiens, UniProt P41212 1-452). The procedure, abridged: as §1

Sequence of ETV6 (P41212 whole entry): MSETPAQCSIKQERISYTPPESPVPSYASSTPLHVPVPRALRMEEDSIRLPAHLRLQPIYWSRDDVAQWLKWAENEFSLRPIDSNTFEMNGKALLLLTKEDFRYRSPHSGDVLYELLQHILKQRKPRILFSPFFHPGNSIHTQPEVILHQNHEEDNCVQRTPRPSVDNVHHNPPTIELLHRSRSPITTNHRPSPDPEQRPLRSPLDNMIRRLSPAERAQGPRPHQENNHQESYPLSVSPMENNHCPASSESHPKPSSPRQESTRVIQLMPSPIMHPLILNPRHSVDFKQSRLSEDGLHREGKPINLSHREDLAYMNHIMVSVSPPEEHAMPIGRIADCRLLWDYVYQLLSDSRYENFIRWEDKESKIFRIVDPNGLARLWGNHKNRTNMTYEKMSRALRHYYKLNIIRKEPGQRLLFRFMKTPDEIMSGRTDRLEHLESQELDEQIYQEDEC
Sequence of ELF1 (P32519 whole entry): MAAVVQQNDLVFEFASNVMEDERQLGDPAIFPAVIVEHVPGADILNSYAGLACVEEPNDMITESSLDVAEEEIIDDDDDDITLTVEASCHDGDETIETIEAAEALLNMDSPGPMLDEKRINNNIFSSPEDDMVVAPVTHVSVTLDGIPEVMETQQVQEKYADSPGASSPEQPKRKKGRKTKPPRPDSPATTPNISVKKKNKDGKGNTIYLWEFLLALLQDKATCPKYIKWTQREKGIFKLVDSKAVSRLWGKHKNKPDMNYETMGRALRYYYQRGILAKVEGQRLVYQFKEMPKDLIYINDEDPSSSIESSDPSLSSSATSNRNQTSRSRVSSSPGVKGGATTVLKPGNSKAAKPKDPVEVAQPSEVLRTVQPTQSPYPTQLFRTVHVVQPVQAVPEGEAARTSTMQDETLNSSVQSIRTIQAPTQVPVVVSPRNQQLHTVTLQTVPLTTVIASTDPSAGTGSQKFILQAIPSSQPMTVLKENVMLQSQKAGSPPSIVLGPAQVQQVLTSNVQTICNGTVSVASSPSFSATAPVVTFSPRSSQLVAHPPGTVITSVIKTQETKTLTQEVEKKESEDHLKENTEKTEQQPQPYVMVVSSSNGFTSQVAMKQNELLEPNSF
Sequence of ETV1 (P50549 whole entry): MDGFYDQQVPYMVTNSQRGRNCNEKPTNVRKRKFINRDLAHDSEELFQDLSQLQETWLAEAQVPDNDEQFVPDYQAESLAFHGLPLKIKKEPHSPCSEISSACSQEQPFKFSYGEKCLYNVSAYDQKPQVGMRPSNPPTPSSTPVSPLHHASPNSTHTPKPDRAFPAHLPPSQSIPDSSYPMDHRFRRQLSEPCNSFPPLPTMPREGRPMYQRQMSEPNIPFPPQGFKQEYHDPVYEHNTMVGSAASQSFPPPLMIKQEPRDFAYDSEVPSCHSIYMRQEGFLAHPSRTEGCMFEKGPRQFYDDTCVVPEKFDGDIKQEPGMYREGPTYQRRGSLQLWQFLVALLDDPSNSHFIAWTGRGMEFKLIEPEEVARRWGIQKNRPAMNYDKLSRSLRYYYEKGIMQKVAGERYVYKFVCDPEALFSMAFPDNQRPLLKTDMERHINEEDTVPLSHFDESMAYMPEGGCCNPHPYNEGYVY
Sequence of SPIB (Q01892 whole entry): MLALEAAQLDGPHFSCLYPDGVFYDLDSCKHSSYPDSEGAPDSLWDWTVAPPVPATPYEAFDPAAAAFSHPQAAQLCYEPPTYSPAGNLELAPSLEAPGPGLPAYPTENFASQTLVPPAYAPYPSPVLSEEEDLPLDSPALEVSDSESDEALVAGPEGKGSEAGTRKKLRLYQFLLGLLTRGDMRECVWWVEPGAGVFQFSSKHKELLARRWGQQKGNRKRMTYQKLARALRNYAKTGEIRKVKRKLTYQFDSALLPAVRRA
Sequence of ETV5 (P41161 whole entry): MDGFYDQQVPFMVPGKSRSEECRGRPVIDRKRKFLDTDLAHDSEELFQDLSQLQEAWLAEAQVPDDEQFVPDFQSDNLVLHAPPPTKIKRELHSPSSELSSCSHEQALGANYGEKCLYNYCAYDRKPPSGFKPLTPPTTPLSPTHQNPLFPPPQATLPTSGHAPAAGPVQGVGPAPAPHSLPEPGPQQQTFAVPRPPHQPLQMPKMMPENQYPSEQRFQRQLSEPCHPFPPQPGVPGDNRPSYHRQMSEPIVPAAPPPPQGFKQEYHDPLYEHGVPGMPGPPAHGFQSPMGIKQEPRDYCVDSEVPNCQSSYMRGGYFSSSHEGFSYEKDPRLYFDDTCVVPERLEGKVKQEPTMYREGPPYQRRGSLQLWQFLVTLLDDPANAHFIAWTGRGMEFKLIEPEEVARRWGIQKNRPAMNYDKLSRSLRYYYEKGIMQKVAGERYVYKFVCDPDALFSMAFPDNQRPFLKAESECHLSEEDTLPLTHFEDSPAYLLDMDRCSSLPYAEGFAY
Sequence of ELF4 (Q99607 whole entry): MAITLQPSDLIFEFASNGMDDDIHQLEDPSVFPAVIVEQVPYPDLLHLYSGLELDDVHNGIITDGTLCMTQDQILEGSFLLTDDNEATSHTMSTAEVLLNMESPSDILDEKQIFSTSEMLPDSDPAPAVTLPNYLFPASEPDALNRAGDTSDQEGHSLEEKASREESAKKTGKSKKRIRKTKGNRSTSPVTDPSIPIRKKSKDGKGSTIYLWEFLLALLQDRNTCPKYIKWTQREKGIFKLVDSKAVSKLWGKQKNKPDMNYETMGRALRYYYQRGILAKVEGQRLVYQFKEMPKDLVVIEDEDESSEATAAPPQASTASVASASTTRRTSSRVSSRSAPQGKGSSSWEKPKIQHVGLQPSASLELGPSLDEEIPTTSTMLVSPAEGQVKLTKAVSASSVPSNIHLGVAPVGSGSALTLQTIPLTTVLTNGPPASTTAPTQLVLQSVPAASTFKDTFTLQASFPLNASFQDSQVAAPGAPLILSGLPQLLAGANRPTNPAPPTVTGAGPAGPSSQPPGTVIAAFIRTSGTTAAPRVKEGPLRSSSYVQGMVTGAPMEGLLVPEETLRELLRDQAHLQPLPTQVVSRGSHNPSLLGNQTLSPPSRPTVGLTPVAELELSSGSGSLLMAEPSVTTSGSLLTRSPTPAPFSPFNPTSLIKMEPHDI

Consider CATGCA, for which the binding signal was 1.08 fold enrichment (6-mer frequency, TF over GST control) with ELK1; 1.16 fold enrichment (6-mer frequency, TF over GST control) in the assay with GABPA; 1.04 fold enrichment (6-mer frequency, TF over GST control) in the assay with ERG; 1.1 fold enrichment (6-mer frequency, TF over GST control) with ELF1; 1.12 fold enrichment (6-mer frequency, TF over GST control) with EHF; 1.02 fold enrichment (6-mer frequency, TF over GST control) in the assay with SPI1. The binding signal in the assay with SPIB was 1.07 fold enrichment (6-mer frequency, TF over GST control); in the assay with FEV, 1.1 fold enrichment (6-mer frequency, TF over GST control); with ETV5, 1.1 fold enrichment (6-mer frequency, TF over GST control); with ELF4 it was 1.11 fold enrichment (6-mer frequency, TF over GST control); in the assay with ELK4, 1.05 fold enrichment (6-mer frequency, TF over GST control); in the assay with ETV2, 1.12 fold enrichment (6-mer frequency, TF over GST control). Besides, the binding signal with ETV1 is 1.11 fold enrichment (6-mer frequency, TF over GST control); in the assay with ERF, 1.09 fold enrichment (6-mer frequency, TF over GST control); with ETV3L, 1.16 fold enrichment (6-mer frequency, TF over GST control); with ETS2, 1.06 fold enrichment (6-mer frequency, TF over GST control); with SPDEF, 1.13 fold enrichment (6-mer frequency, TF over GST control); in the assay with ETV7, 1.03 fold enrichment (6-mer frequency, TF over GST control). The binding signal with ETV3 is 1.05 fold enrichment (6-mer frequency, TF over GST control); with ETV6 it was 1.18 fold enrichment (6-mer frequency, TF over GST control).

The values above are taken from article PMC7862700, “An all-to-all approach to the identification of sequence-specific readers for epigenetic DNA modifications on cytosine”.
